The values below come from PubChem BioAssay (NCATS).

A number with no mark means an inactive call. Records with an inconclusive call do not appear. Calls of active or inactive are those of the source. Unless noted, calls come from the whole dose curve; as a rule, active = well fitted curve in either direction with a large enough effect (not every such curve was filed as active); inconclusive = small, poorly fitted or top-dose-only effect, or another doubt; inactive = flat fitted curve, though single readings scatter.

The nature of assay [1]: AP1 Signaling Pathway (AID 357).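 Note: ME-180 reporter cells stimulated with EGF at its EC50 level; % is set by controls: 0 for no effect and ±100 for the full control effect.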 Particulars: ME-180 AP-1-bla reporter, EGF-induced, beta-lactamase ratio, 5 h; at 17.2 µM (top of the series) unless noted. Summed up:
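A ratiometric CCF4 readout (405 nm excitation; 460 and 530 nm emission) quantified AP-1-driven beta-lactamase in ME-180 cells after 5 h with compound and EC50 EGF; AC50 values were derived for activators and inhibitors.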

Assay [2] in a line: Stat Signaling Pathway (AID 446).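 Note: ME-180 cervical cancer cells given 40 pM IL-6 alongside compound; SIE-controlled beta-lactamase reporter measured as 460/530 nm FRET emission ratio; % is set by controls: 0 for no effect and ±100 for the full control effect.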 Particulars: ME-180 SIE beta-lactamase reporter, IL-6 stimulated, 5 h; at 17.2 µM (top of the series) unless noted. An outline of the steps:
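Emission at 460 and 530 nm (excitation 405 nm) reports SIE-controlled beta-lactamase in ME-180 cells. Cells received compound with 40 pM IL-6 for 5 hrs at 37 C; data scaled between 300 pM IL-6 and 125 nM JAK-inhibitor controls.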

Assay [3] deals with Glucocorticoid receptor (Homo sapiens) (UniProt P04150). The assay is described as follows: GR-GFP Redistribution (AID 450;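 active = compounds whose dose series gives a full or clear partial fitted curve of increased nuclear translocation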; note: potency is the fitted concentration of half-maximal effect).
Glucocorticoid receptor (Homo sapiens), sequence (P04150 whole entry, looked up, the tested form may be a part): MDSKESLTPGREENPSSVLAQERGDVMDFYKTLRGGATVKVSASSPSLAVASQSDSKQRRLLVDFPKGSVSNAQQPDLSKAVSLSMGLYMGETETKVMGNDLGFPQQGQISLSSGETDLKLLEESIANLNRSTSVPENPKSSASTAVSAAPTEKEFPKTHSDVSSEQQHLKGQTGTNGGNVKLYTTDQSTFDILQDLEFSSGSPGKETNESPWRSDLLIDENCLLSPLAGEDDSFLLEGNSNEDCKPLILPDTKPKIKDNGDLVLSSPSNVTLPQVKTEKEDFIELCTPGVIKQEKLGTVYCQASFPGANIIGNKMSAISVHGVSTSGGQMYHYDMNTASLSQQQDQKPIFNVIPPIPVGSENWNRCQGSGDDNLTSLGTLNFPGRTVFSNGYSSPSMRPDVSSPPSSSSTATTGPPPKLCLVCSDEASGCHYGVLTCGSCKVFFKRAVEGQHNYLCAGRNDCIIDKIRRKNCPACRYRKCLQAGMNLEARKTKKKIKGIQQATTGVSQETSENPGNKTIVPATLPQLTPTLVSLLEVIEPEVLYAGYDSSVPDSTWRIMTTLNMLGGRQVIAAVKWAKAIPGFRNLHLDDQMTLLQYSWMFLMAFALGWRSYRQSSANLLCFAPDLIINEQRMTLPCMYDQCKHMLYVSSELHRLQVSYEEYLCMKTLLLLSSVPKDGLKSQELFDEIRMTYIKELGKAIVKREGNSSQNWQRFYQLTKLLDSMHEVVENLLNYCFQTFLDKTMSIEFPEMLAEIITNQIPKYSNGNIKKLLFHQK
Assay [4] in a line: qHTS Assay for Identification of Small Molecule Agonists for Hypoxia Response Element Signaling Pathway (AID 914; active = well fitted activation curve with a large enough effect in the signal ratio, with a control signal flat, not every such curve was filed as active; the % refers to the signal ratio; note: potency is the fitted concentration of half-maximal effect; for activation: % of control where 0% means no effect). Particulars: ME-180 (cervical carcinoma) HRE-bla reporter, beta-lactamase ratio, CoCl2, 17 h; activation: active compounds read high. An outline of the steps:
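ME-180 cells carrying an HRE-driven beta-lactamase reporter were treated with compounds in a titration series plus an EC50 level of CoCl2 for 17 h at 37 degrees Celsius; CCF4 readout as the 460nm/530nm ratio gave AC50 values.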

Assay [5] addresses Glucocorticoid receptor (Homo sapiens) (UniProt P04150). The assay is described as follows: GR-EFC Redistribution (AID 451; calls by dose curve; note: potency is the fitted concentration of half-maximal effect). Particulars: CHO-K1 GR-EFC translocation, beta-gal luminescence, 2 h. Summed up:
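CHO-K1 cells expressing nuclear EA and GR-ED fragments of b-gal; compounds titrated up to 46 uM final, 2 h at 37 C. GR nuclear translocation read as complemented b-gal luminescence after 1 h RT detection.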

In assay [6] the target is Guanine nucleotide-binding protein G(i) subunit alpha-1 (Homo sapiens) (UniProt P63096). The assay is described as follows: qHTS Assay for Inhibitors of RGS12 GoLoco Motif Activity (Green Fluorophore) (AID 879; active = well fitted curve in the direction sought with a large enough effect; an effect the other way counts as inactive or inconclusive;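 note: 0% = labeled peptide with Gαi1 and full inhibition = labeled peptide alone without protein; negative values mean loss of peptide binding seen as reduced polarization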). Summed up: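 A drop in FITC polarization marked displacement of the FITC-tagged RGS12 GoLoco peptide (10 nM) from Gαi1 (50 nM). Compounds were incubated 10 min at room temperature in Tris pH 7.5 buffer containing 150 mM NaCl, 0.1 mM GDP and 0.05% NP40; unlabeled peptide titration served as control.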
Guanine nucleotide-binding protein G(i) subunit alpha-1 (Homo sapiens), sequence (P63096 whole entry, looked up): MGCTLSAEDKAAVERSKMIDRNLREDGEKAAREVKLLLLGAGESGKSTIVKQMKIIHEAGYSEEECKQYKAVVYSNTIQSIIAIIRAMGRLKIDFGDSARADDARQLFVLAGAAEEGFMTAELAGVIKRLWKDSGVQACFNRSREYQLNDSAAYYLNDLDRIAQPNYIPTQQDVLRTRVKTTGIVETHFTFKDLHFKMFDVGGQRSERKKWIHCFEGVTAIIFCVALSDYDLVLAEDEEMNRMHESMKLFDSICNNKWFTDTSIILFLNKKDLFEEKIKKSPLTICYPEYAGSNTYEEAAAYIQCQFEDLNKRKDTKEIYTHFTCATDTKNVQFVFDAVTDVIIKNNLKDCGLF
In general terms: In qHTS, concentration-response curves come from the screen itself.

A short description of assay [7]: qHTS Assay for Identification of Small Molecule Agonists for Thrombopoietin (TPO) Signaling Pathway (AID 917; active = well fitted curve in the direction sought with a large enough effect; an effect the other way counts as inactive or inconclusive; note: % is set by controls: 0 for no effect and ±100 for the full control effect). Summed up: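 Human TPO receptor–transfected Ba/F3 cells (murine, IL-3-dependent) in IL-3-deficient medium; compounds plus TPO at EC50, 26 pM final; 24 hrs, 37 C; GpIIb-luciferase luminescence after 10 min RT detection.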
Assay [8] addresses Muscarinic acetylcholine receptor M1 (Rattus norvegicus) (UniProt P08482). The assay is described as follows: qHTS Assay for Antagonists of Acetylcholine Muscarinic M1 Receptor: Kinetic Measurement of Intracellular Calcium Response (AID 943; active = well fitted curve in the direction sought with a large enough effect; an effect the other way counts as inactive or inconclusive;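 note: Fluo-4 calcium signal as peak divided by basal fluorescence over 4 min; nearly all actives have a fitted effect of over 75% in size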). An outline of the steps:
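Antagonism measured as reduction of carbachol-evoked (EC80, 100 nM final) calcium flux in rat M1-CHO cells after 10 min compound exposure. Fluo-4 signal read kinetically; ratio of maximal to basal fluorescence.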

The target is the same in assay [9]. The assay is described as follows: qHTS Assay for Antagonists of Acetylcholine Muscarinic M1 Receptor: Measurement of IP-One Response (AID 944; active = well fitted curve in the direction sought with a large enough effect; an effect the other way counts as inactive or inconclusive; note: nearly all actives have a fitted effect of over 75% in size). Summed up: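 IP1 accumulation measured via TR-FRET between d2-IP1 and Eu-cryptate anti-IP1 antibody after carbachol (200 nM, EC80) stimulation for 30 min; rat M1-transfected CHO cells received compound 10 min before agonist.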

In assay [10] the target is Pyruvate kinase (Leishmania mexicana) (UniProt Q27686). The assay is described as follows: qHTS Validation Assay for Inhibitors of Leishmania Mexicana Pyruvate Kinase (AID 945; active = well fitted curve in the direction sought with a large enough effect; an effect the other way counts as inactive or inconclusive;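 note: 0% = DMSO only neutral control wells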). An outline of the steps: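 LmPYK E451W 0.2 nM; 0.5 mM PEP, 0.1 mM ADP, 7 mM MgCl2, 50 mM KCl, imidazole pH 7.2, 0.01% Tween 20, 0.05% BSA; 1 h RT; PKLight luminescence; DMSO-normalized.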
Pyruvate kinase (Leishmania mexicana), sequence (Q27686 2-499 E452W): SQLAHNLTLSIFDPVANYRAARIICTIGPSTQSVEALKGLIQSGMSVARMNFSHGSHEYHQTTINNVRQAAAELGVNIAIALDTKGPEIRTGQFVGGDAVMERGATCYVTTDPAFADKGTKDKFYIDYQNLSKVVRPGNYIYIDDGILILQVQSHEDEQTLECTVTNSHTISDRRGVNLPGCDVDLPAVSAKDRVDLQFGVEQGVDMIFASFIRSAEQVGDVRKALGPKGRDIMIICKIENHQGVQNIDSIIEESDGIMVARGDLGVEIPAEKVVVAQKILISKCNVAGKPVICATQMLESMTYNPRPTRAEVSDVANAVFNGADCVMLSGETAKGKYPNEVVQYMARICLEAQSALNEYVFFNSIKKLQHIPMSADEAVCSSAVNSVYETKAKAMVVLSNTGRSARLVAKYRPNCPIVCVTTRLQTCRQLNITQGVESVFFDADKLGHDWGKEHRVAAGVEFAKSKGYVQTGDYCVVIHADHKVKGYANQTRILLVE
For assay [11], the target named is Pyruvate kinase PKM (Homo sapiens) (UniProt P14618). The assay is described as follows: qHTS Assay for Activators of Human Muscle Pyruvate Kinase (AID 954; active = well fitted curve in the direction sought with a large enough effect, not every such curve was filed as active;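 note: 0% = uninhibited enzyme and -100% = no enzyme or full thiadiazolimine inhibition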). An outline of the steps: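 PKM2, human, >95% pure, 0.1 nM; PEP 0.5 mM (Km), ADP 0.1 mM; 50 mM imidazole pH 7.2, 50 mM KCl, 0.01% Tween 20, 0.05% BSA; 1 h RT; luciferase luminescence readout.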
Pyruvate kinase PKM (Homo sapiens), sequence (P14618 whole entry, looked up): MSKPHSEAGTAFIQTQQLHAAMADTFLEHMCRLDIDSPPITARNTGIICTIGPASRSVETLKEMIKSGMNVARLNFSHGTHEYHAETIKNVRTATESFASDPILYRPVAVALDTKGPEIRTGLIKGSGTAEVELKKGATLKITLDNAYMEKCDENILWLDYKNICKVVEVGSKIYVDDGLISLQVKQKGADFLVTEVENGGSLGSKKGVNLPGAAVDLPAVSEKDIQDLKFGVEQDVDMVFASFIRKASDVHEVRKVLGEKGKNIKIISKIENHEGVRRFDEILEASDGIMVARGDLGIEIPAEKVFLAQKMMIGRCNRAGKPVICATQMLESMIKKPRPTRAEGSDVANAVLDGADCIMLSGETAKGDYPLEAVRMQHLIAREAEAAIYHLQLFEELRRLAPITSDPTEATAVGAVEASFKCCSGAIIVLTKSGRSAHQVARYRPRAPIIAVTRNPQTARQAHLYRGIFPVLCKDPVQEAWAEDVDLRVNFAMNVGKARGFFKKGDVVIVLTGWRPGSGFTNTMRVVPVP
The target in assay [12] is Alpha-galactosidase A (Homo sapiens) (UniProt P06280). The assay is described as follows: Counterscreen for Glucocerebrosidase Inhibitors: qHTS Assay for Human alpha-Galactosidase at pH 4.5 (AID 992; active = well fitted curve in the direction sought with a large enough effect; an effect the other way counts as inactive or inconclusive; note: 0% is about no effect). An outline of the steps: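 Fluorogenic 4-MU alpha-D-galactoside (80 uM) hydrolysis, 2 nM enzyme, pH 4.5 citrate buffer + 0.005% Tween-20; 20 min RT; NaOH/glycine pH 10 stop; Ex365/Em440. Compounds titrated 0.7 nM–77 uM; Hill-equation AC50.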
Alpha-galactosidase A (Homo sapiens), sequence (P06280 whole entry, looked up): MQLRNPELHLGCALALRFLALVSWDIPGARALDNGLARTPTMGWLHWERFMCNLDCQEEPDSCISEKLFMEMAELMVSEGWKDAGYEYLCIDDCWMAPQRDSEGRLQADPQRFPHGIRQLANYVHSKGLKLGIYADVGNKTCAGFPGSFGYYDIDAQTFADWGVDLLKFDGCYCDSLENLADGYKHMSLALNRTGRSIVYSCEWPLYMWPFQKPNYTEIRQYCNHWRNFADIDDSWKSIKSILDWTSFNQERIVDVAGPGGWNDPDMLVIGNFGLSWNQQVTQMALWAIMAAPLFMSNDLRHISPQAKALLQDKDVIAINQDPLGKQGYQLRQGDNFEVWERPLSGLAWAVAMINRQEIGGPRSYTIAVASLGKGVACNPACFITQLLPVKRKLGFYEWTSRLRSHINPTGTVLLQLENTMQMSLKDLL

Assay [13] deals with alpha-glucosidase (Oryza sativa, rice) (UniProt Q653V4). The assay is described as follows: Counterscreen for Glucocerebrosidase Inhibitors: qHTS Assay for Rice alpha-Glucosidase at pH 5.0 (AID 997; active = well fitted curve in the direction sought with a large enough effect; an effect the other way counts as inactive or inconclusive;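 note: 0% = full activity with enzyme and -100% = basal without enzyme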). An outline of the steps:
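Endpoint fluorogenic assay at pH 5.0: compounds (0.7 nM to 77 uM) titrated against 4 nM rice enzyme and 400 uM 4-MU-alpha-glucoside for 20 min at room temperature; NaOH/glycine stop, read ex 365/em 440 nm, Hill-fitted AC50.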
(The purpose of a counterscreen is to sort out artefacts and off-target activity.)

For assay [14], the target named is Tyrosyl-DNA phosphodiesterase 1 (Homo sapiens) (UniProt Q9NUW8). The assay is described as follows: Confirmation Assay for Inhibitors of Tyrosyl-DNA Phosphodiesterase (TDP1) (AID 489007; active = well fitted curve in the direction sought with a large enough effect; an effect the other way counts as inactive or inconclusive; note: potency is the fitted concentration of half-maximal effect; nearly all actives have a fitted effect of over 40% in size). Particulars: recombinant human TDP1 enzymatic activity, dose-response. An outline of the steps: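 AlphaScreen assay of tyrosine-FITC cleavage from a biotinylated DNA substrate (15 nM) by E. coli-expressed human Tdp1 (1 nM). Sequence: compound preincubation 15 min, reaction 5 min, bead detection 10 min, all at room temperature. No-enzyme wells give maximum signal.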
Tyrosyl-DNA phosphodiesterase 1 (Homo sapiens), sequence (Q9NUW8 whole entry, looked up): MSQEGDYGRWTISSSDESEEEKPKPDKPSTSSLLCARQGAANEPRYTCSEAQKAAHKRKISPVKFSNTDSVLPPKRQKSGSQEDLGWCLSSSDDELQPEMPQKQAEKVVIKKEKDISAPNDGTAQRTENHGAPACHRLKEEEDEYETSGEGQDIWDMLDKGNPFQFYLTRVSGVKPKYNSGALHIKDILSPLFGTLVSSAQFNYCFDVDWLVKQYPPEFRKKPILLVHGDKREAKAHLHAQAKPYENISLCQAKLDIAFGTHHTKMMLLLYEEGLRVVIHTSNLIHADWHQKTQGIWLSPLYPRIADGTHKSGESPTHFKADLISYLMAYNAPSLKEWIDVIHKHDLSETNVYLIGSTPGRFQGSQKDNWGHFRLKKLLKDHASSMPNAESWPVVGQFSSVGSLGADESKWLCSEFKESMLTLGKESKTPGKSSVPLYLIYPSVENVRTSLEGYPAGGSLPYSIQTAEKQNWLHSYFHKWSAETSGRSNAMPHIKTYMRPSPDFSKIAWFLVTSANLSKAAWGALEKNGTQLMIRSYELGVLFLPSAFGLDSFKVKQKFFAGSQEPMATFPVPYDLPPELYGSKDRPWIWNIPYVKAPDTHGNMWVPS

The target of assay [15] is Tumor susceptibility gene 101 protein (Homo sapiens) (UniProt Q99816). The assay is described as follows: qHTS Assay for Iinhibitors of HIV-1 Budding by Blocking the Interaction of PTAP/TSG101: Hit Validation (AID 651600; active = well fitted curve in the direction sought with a large enough effect; an effect the other way counts as inactive or inconclusive; note: potency is the fitted concentration of half-maximal effect; nearly all actives have a fitted effect of over 70% in size). An outline of the steps:
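Measuring PTAP–Tsg101 interaction by FP: protein at 10 uM and fluorescent peptide at 50 nM (final), buffer 10 mM HEPES pH 7.5 with 0.15 M NaCl, 3 mM EDTA, 0.1 mM TCEP, 0.01% Tween 20; 20 min incubation, r.t.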

Muscarinic acetylcholine receptor M1 (Rattus norvegicus), sequence (P08482 whole entry, looked up): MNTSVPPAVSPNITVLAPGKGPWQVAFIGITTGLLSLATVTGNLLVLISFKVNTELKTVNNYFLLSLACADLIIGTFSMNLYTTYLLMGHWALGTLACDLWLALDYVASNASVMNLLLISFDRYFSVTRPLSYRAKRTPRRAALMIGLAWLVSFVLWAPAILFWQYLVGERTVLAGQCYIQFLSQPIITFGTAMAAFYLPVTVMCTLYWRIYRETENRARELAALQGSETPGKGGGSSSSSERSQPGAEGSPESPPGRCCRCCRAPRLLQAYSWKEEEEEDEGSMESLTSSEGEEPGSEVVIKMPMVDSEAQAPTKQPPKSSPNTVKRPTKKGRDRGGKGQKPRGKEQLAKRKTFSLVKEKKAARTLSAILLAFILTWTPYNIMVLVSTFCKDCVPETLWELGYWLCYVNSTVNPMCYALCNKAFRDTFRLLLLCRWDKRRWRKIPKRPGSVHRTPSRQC
Tumor susceptibility gene 101 protein (Homo sapiens), sequence (Q99816 whole entry, looked up): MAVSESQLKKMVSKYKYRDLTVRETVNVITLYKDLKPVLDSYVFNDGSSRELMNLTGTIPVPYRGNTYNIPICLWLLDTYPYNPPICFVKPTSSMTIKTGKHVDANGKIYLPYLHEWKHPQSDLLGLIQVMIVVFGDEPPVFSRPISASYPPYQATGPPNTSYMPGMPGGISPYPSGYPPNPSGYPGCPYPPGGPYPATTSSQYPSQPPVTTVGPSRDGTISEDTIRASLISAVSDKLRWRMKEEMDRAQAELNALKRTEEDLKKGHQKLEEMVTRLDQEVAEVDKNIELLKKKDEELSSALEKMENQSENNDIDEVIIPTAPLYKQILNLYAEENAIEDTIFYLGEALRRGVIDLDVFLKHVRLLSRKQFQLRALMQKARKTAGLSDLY

Consider `CC1(C)CCN(Cc2ccccc2)C1CC#N` (stereo not drawn), for which, in assay [1], the activity change, negative = inhibition was -13.4%. In assay [2], the activity, negative = inhibition was 6.87%. Also, the Potency in [3] is above 20.6 µM. For the same molecule, the activation in assay [4] was 7.94%.
Taken in the same sequence, the figures for `CCOCCSc1nc2c(c(=O)[nH]c(=O)n2C)n1CCCc1ccccc1` were 3.98%, -3.21%, above 20.6 µM and 6%.
In the case of `O=C(c1ccc(=O)oc1)N1CCOCC1`, in assay [1], the activity change, negative = inhibition is 17.3%. Moreover, in assay [2], the activity, negative = inhibition is -0.795%. In assay [3], the Potency is above 20.6 µM. Moreover, in [4], the activation is 5.28%.
For the molecule `CCOC(=O)C1=C(C)NC(SCC(=O)Nc2nc(C)cs2)=C(C#N)C1c1cccs1` (stereo not drawn), the activity change, negative = inhibition in [1] was -22.9%. Further, in assay [2], the activity, negative = inhibition was -27.7%. Also, the Potency in assay [3] was above 20.6 µM; in [4] it was 10 µM (active).
Taken in the same sequence, the figures for `COCCNC(=O)c1c(N)n(/N=C/c2cccs2)c2nc3ccccc3nc12` were -0.395%, 19.9%, above 20.6 µM and 10 µM (active).
For `CCCN(CCC)C(=O)CC(c1ccc(F)cc1)c1ccco1` (stereo not drawn), the activity change, negative = inhibition in assay [1] was 13%. In assay [2], the activity, negative = inhibition was -3.11%. Also, the Potency in [3] is above 20.6 µM. Besides, in [4], the activation is 13.9%.
For `Cc1ccc(CNC(=O)c2cc3c(=O)n4ccccc4nc3n(Cc3ccco3)c2=N)cc1`, the activity change, negative = inhibition in assay [1] is 5.13%. The activity, negative = inhibition in [2] was 22.1%. Besides, the Potency was above 20.6 µM in assay [3] and 5.01 µM (active) in assay [4].
On to `CCOC(=O)c1sc2c(c1C)c(=O)c(C(=O)OCC)cn2CC`, for which the activity change, negative = inhibition in assay [1] is -9.16%. For the same molecule, the activity, negative = inhibition in assay [2] was 6.04%. Further, in [3], the Potency is above 20.6 µM. Also, the activation in assay [4] was 16.2%.
Take `Cc1cccn2c(=O)c(/C=C(\C#N)S(=O)(=O)c3ccccc3)c(N3CCN(C)CC3)nc12`: the activity change, negative = inhibition in [1] was -0.352%. For the same molecule, in assay [2], the activity, negative = inhibition is 3.87%. Further, the Potency in [3] is above 20.6 µM. The activation in assay [4] is -11.6%.
On to `NC[C@@H]1O[C@@H](O[C@H]2[C@@H](O)[C@H](O[C@@H]3[C@H](O)[C@H](N)C[C@H](N)[C@H]3O[C@@H]3O[C@@H](CO)[C@H](O)[C@H](O)[C@@H]3N)O[C@H]2CO)[C@H](N)[C@H](O)[C@@H]1O`, for which the activity change, negative = inhibition in [1] is 7.75% [at 38 µM]. In addition, the activity, negative = inhibition in assay [2] was -13.5% [at 38 µM]. Also, the Potency in assay [3] and in assay [5] was above 46 µM throughout. Besides, the call in [6], in assay [11], in assay [12] and in [13] was inactive. For the same molecule, the Potency entry in assay [7], in [8], in assay [9] and in assay [10] was “inactive” in each case.
`Cc1nnc2c(NC(C)C)nc3ccccc3n12`: the activity change, negative = inhibition in assay [1] was 14.9%. In [2], the activity, negative = inhibition was -12.6%. Besides, the values for the Potency in assay [3] and in [4] were above 20.6 µM and 10 µM (active), respectively.
Take `N#CC1=C(N)OC2=C(C(=O)CCC2)[C@]12C(=O)N(CC(N)=O)c1ccccc12`: the activity change, negative = inhibition in assay [1] is 12%. Moreover, in assay [2], the activity, negative = inhibition is 1.02%. In assay [3], the Potency was above 20.6 µM. Also, in assay [4], the activation was -22.1%.
Turning to `CCOC(=O)c1[nH]c2ccc(OC)cc2c1NC(=O)CCN1CCC(C)CC1`, the activity change, negative = inhibition in [1] was 8.62%. Moreover, in assay [2], the activity, negative = inhibition was 8.76%. For the same molecule, the Potency in assay [3] was above 20.6 µM. Besides, in [4], the activation was -29.8%.
`O=C1c2ccccc2-c2onc3ccc(NCc4ccco4)c1c23`: in [1], the activity change, negative = inhibition was -13%. For the same molecule, the activity, negative = inhibition in assay [2] is -1.03%. The Potency is above 20.6 µM in assay [3], 7.08 µM (active) in assay [14] and 1.63 µM (active) in assay [15].
Turning to `O=c1/c(=C\c2cccn2-c2ccccc2)sc2nc3ccccc3n12`, the activity change, negative = inhibition in assay [1] was 2.64%. In addition, the activity, negative = inhibition in [2] was 14.8%. For the same molecule, the values for the Potency in assay [3] and in assay [4] were above 20.6 µM and 12.6 µM (active), respectively.
As for `COc1nc(N(C)S(=O)(=O)c2ccc(C)cc2)nc(C)c1Cl`, in [1], the activity change, negative = inhibition was -2.26%. Besides, the activity, negative = inhibition in assay [2] is 5.02%. Moreover, the Potency in assay [3] is above 20.6 µM. The activation in assay [4] was -6.79%.
